# Reference: PubChem BioAssay (Tox21)
# Results filed as inconclusive are left out. Unmarked numbers belong to inactive results. Active and inactive are the calls of the source. Calls follow the shape of the full dose curve.
# Target: 5-hydroxytryptamine receptor 2A (Homo sapiens) (UniProt P28223)
# Test: 5-hydroxytryptamine receptor 2A (HTR2A) small molecule antagonists, cell-based qHTS assay (AID 1963586); also: nearly all actives have a fitted effect of over 45% in size
# Details: HTR2A-CHO cells, DOI-induced calcium flux, fluorescence; series mostly up to 61.5 µM; activity, negative = inhibition: at the top concentration
# Text: National Center for Advancing Translational Sciences [NCATS]
# Division of Preclinical Innovation [DPI]
# U.S. Environmental Protection Agency [EPA]
# National Institutes of Environmental Health Sciences [NIEHS]
# National Toxicology Program [NTP]
# U.S. Food and Drug Administration [FDA]
# The HTR2A receptor is a subtype of the 5-HT2 receptor that belongs to the serotonin receptor family and is a G protein-coupled receptor (GPCR). The HTR2A-CHO cell line stably expressing human 5-hydroxytryptamine receptor 2A (HTR2A) can be used for screening antagonists of interactions between 5-HT2 and its ligands. The HTR2A-CHO calcium flux assay is a homogeneous fluorescence-based assay for detecting the intracellular calcium level using FDSS kinetic plate reader system.
# Tox21 Assay Protocol Summary:
# HTR2A-CHO cells were dispensed at 2000 cells/3uL/well in 1536-well black-clear bottom plates using a Multidrop Dispenser. After the assay plates were incubated at a 37 C/5% CO2 incubator for 18 h, 3 uL of Dye Loading Buffer was transferred to the assay plate by a Flying Reagent Dispenser. The assay plates were incubated at 37 C for 1h. For antagonist mode, 23 nL of compounds dissolved in DMSO, positive controls or DMSO only was transferred to the assay plate by a pin tool. After 5 min incubation at room temperature, 1.5 uL of 4-Iodo-2,5-dimethoxy-alpha-methylbenzeneethanamine hydrochloride (DOI) at 4nM was added to each well. The fluorescence intensity in the plates was measured using FDSS 7000EX kinetic plate reader for 3 min at 1 sec intervals.
# % is scaled to controls: 0 for no effect and ±100 for the full control effect; potency is read from the fitted curve at half-maximal effect.
# Sequence of 5-hydroxytryptamine receptor 2A (Homo sapiens) (P28223 whole entry, looked up): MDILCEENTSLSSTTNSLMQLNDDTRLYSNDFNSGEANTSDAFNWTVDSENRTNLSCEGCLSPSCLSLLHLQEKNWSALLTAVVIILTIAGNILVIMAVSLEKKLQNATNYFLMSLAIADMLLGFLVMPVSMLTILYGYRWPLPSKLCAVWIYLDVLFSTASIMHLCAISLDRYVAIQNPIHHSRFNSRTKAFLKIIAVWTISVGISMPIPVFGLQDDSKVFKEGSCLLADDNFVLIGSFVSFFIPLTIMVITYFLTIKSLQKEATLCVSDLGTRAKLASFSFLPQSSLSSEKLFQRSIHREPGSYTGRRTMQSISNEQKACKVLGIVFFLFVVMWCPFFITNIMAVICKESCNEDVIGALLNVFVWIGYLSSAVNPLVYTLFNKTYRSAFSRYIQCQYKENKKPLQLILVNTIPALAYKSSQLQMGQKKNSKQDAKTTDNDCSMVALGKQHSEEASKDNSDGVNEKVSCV
SMILES,"activity, negative = inhibition",Potency
C/C=C(\C)C(C)=O,-0.411%,
OC/C(Br)=C(\Br)CO,48.9%,
CCCCCCCC/C=C\CCCCCCCCO,6.08%,
CC(O)C#CC(C)O (stereo not given),0.399%,
CC(=O)N(CC(O)CO)c1c(I)c(C(=O)NCCO)c(I)c(C(=O)NCC(O)CO)c1I (stereo not given),-22.6% [at 28.5 µM],
CC1=NN(c2cc(S(=O)(=O)O)ccc2Cl)C(=O)C1N=Nc1ccccc1 (stereo not given),2.89%,
CCOC(=O)COc1ccc2c(c1)CC(NCC(O)c1cccc(Cl)c1)CC2 (stereo not given),12.6%,
Nc1ccc(N=Nc2ccccc2)c(N)c1,,1.64 µM (active)
C=CCCC(=O)O,-4.14%,
C=CCCCCCCC=C,10.4%,
CCc1ccc2c(c1)C(=O)c1ccccc1C2=O,19%,
Nc1ccc(C(=O)Nc2ccccc2N)cc1,-17% [at 28.5 µM],
COCCOC(=O)CC#N,5.02%,
Cc1ncc([C@@H](CCCCCCc2ccc3c(n2)NCCC3)CC(=O)O)cn1,13.5%,
C/C(C=O)=C\c1ccccc1,-6.5%,
Cc1ccc(NC=O)c(C)c1,5.26%,
O=C(OCC(COC(=O)c1cccnc1)(COC(=O)c1cccnc1)COC(=O)c1cccnc1)c1cccnc1,-28.1% [at 28.5 µM],
Oc1ccc(-c2ccccc2)c(Cl)c1,,26.5 µM (active)
NCCc1cnc[nH]1,49.8% [at 28.5 µM],
C[Si](Cl)(c1ccccc1)c1ccccc1,10.8%,

SMILES,"activity, negative = inhibition",Potency
C=CC(C)(C)CC(=O)OC,61.2%,
COc1cc2c(cc1OC)-c1cc(=Nc3c(C)cc(C)cc3C)n(C)c(=O)n1CC2,-1.05% [at 28.5 µM],
CC[N+](CC)(CC(=O)Nc1c(C)cccc1C)Cc1ccccc1 (tested in a mixture with another compound),2.49% [at 28.5 µM],
NC(CCC(=O)O)C(=O)O (stereo not given),-1.6%,
Cc1nn(C)c(Oc2ccccc2)c1/C=N/OCc1ccc(C(=O)OC(C)(C)C)cc1,1.63%,
CC/C=C\CCOC(C)OCC (stereo not given),-3.54% [at 28.5 µM],
S=c1nccc[nH]1,4.42%,
NCCNC(=O)c1ccc(Cl)cn1,1.14% [at 28.5 µM],
CC(C)OC(=O)OCOP(=O)(CO[C@H](C)Cn1cnc2c(N)ncnc21)OCOC(=O)OC(C)C,0.468% [at 28.5 µM],
O=C(c1ccc(O)c(O)c1)c1ccc(O)cc1O,,47.1 µM (active)
CCC(=O)Oc1ccc(/C(CC)=C(\CC)c2ccc(OC(=O)CC)cc2)cc1,-0.353%,
CC1(O)CSC(C)(O)CS1 (stereo not given),-0.817%,
Cc1cc(Nc2ccc(O)cc2)ccc1N,-36.6%,
C=CCN(CC=C)CC=C,13%,
CCNC(=O)NCc1cccc(Cl)c1,52.6% [at 28.5 µM],
CCCCCCCCCO,-1.48%,
Cc1ccc(O)c(C(C)(C)C)c1,,33.4 µM (active)
Cc1c2ccccc2c(C)c2c1ccc1ccccc12,,inactive
CC(=O)Oc1ccc(C(=C2CCCCC2)c2ccc(OC(C)=O)cc2)cc1,3.25% [at 28.5 µM],
CC(C)(C)c1cc(CCC(=O)OCC(COC(=O)CCc2cc(C(C)(C)C)c(O)c(C(C)(C)C)c2)(COC(=O)CCc2cc(C(C)(C)C)c(O)c(C(C)(C)C)c2)COC(=O)CCc2cc(C(C)(C)C)c(O)c(C(C)(C)C)c2)cc(C(C)(C)C)c1O,20.1% [at 28.5 µM],
